Our source for the growth values is PubChem BioAssay (NCI).

Some test systems named below: NCI-H23 lung; NCI-H226 lung; NCI-H322M lung; HOP-62 NSCLC; NCI-H460 lung; HOP-92 NSCLC; NCI-H522 lung; A549/ATCC NSCLC; 786-0 renal; COLO 205 colon; DU-145 prostate; K-562 leukemia; MALME-3M melanoma; MDA-MB-231 breast; RXF 393 renal; SF-268 CNS; SF-295 CNS; SF-539 CNS; UACC-257 melanoma; M14 melanoma.
Holding throughout (assay): NCI-60 one-dose screen, 48 h (100 = growth as untreated, 0 = no growth, -100 = all killed)
What all share (settings): 10 µM

About 83,000 compounds went through this panel and 20% of them were active in at least one assay; those are over-represented in the sample as a whole.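 Results are percent growth after 48 hours of single-concentration exposure. 100 means growth as in untreated cells, lower positive values show inhibition; negative values down to -100 show cell death.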 A number with no mark means an inactive call. Active and inactive are the calls of the source. The calls were made as follows: active = growth percent below 10; inactive = the rest.

For `NC(=S)NN=C1CCCC1`, the growth in the assay with NCI-H23 lung is 83.2%; with NCI-H226 lung it was 95.6%; with NCI-H322M lung, 91.7%; with HOP-62 NSCLC, 95%; in the assay with NCI-H460 lung, 104%; in the assay on HOP-92 NSCLC it was 82.1%. Also, the growth was 99.8% in the assay on NCI-H522 lung; 81.1% with A549/ATCC NSCLC; 106% with 786-0 renal; 101% with COLO 205 colon; 96.8% in the assay on DU-145 prostate; 65.7% with K-562 leukemia. The growth was 85.3% with MALME-3M melanoma; 95% with MDA-MB-231 breast; 107% in the assay with RXF 393 renal; 89.3% with SF-268 CNS; 95.7% in the assay with SF-295 CNS; 110% in the assay on SF-539 CNS. The growth with UACC-257 melanoma was 66.9%; with M14 melanoma, 83.1%.

Consider `CO[C@H]1C[C@@H]2CC[C@@H](C)[C@@](O)(O2)C(=O)C(=O)N2CCCC[C@H]2C(=O)O[C@H]([C@H](C)C[C@@H]2CC[C@@H](O)[C@H](OC)C2)CC(=O)[C@H](C)C=C(C)[C@@H](O)[C@@H](OC)C(=O)[C@H](C)C[C@H](C)/C=C/C=C/C=C1C`, for which the growth was 45.4% in the assay with NCI-H23 lung; 62.2% with NCI-H226 lung; 71.6% in the assay with NCI-H322M lung; 60.7% in the assay on HOP-62 NSCLC; 45.1% in the assay on NCI-H460 lung; 30.7% in the assay with HOP-92 NSCLC. Moreover, the growth in the assay on NCI-H522 lung was 53.8%; in the assay with A549/ATCC NSCLC, 39%; in the assay on 786-0 renal it was 46.9%; in the assay on COLO 205 colon, 61.3%; in the assay on DU-145 prostate it was 32.4%; in the assay on K-562 leukemia, 51.5%. The growth with MALME-3M melanoma was 35.9%; with MDA-MB-231 breast, 75.9%; with RXF 393 renal, 14.1%; in the assay on SF-268 CNS, 56.2%; with SF-295 CNS, 23%; in the assay on SF-539 CNS, 30.4%. In addition, in the assay with UACC-257 melanoma, the growth was 37.3%.

For the compound `CC(=O)N(C)c1ccc([N+](=O)[O-])cc1`, the growth in the assay on NCI-H23 lung is 101%; in the assay on NCI-H226 lung, 105%; with NCI-H322M lung, 114%; with HOP-62 NSCLC, 111%; in the assay with NCI-H460 lung it was 117%; in the assay with HOP-92 NSCLC, 94.5%. In addition, the growth in the assay with NCI-H522 lung was 106%; in the assay on A549/ATCC NSCLC it was 106%; with 786-0 renal, 105%; in the assay on COLO 205 colon it was 114%; in the assay on DU-145 prostate, 122%; with K-562 leukemia, 111%. The growth in the assay on MALME-3M melanoma is 144%; in the assay with MDA-MB-231 breast it was 102%; in the assay on RXF 393 renal, 102%; in the assay with SF-268 CNS, 116%; with SF-295 CNS, 107%; with SF-539 CNS, 106%. For the same compound, the growth was 110% in the assay with UACC-257 melanoma and 108% in the assay on M14 melanoma.

Consider `CCN(CC)C(=O)/C=C(/C)c1ccccc1`, for which the growth in the assay with NCI-H23 lung was 96.5%; with NCI-H226 lung, 97.2%; with NCI-H322M lung it was 106%; with HOP-62 NSCLC, 109%; in the assay on NCI-H460 lung, 104%; with HOP-92 NSCLC, 80.2%. The growth in the assay on NCI-H522 lung was 107%; in the assay on A549/ATCC NSCLC, 113%; in the assay with 786-0 renal, 101%; with COLO 205 colon, 106%; with DU-145 prostate it was 117%; in the assay on K-562 leukemia it was 107%. Also, the growth in the assay on MALME-3M melanoma was 111%; with MDA-MB-231 breast, 108%; with RXF 393 renal, 96.7%; in the assay on SF-268 CNS, 104%; with SF-295 CNS it was 100%; with SF-539 CNS, 107%. Also, the growth in the assay with UACC-257 melanoma was 110%; with M14 melanoma, 104%.

With `FC(F)(F)c1ccc2c(c1)N(CCCN1CCN(C3CC3)CC1)c1ccccc1S2`, the growth with NCI-H23 lung is 27%; with NCI-H226 lung it was 75.4%; in the assay on NCI-H322M lung, 112%; in the assay on HOP-62 NSCLC, 95.7%; with NCI-H460 lung it was 24.4%; in the assay on HOP-92 NSCLC, 51.1%. Further, the growth is 28.7% with NCI-H522 lung; 67.3% with A549/ATCC NSCLC; 63.9% in the assay with 786-0 renal; 79.9% with COLO 205 colon; 2.25% (active) with DU-145 prostate; 24.5% in the assay with K-562 leukemia. In addition, the growth was 96.7% in the assay on MALME-3M melanoma; 83% with MDA-MB-231 breast; 80.7% in the assay with RXF 393 renal; -4.95% (active) in the assay on SF-268 CNS; 3.21% (active) in the assay on SF-295 CNS; 94.2% in the assay with SF-539 CNS. The results for the growth in the assay with UACC-257 melanoma and in the assay with M14 melanoma were 74.4% and 34.3%, respectively.

Regarding `CS(=O)CC1=NC(=N)N=C1CS(C)=O` (configuration not stated), the growth in the assay with NCI-H23 lung was 100%; in the assay on NCI-H226 lung, 102%; in the assay with NCI-H322M lung it was 101%; with HOP-62 NSCLC it was 100%; in the assay on NCI-H460 lung it was 106%; with HOP-92 NSCLC, 103%. Moreover, the growth was 99.9% with NCI-H522 lung; 97.5% in the assay with A549/ATCC NSCLC; 102% with 786-0 renal; 117% in the assay on COLO 205 colon; 111% in the assay with DU-145 prostate; 99.4% in the assay on K-562 leukemia. The growth was 98% in the assay with MALME-3M melanoma; 107% in the assay with RXF 393 renal; 106% in the assay with SF-268 CNS; 98.1% in the assay on SF-295 CNS; 99.5% with SF-539 CNS; 86.6% in the assay on UACC-257 melanoma. Besides, the growth with M14 melanoma is 105%.

For the compound `O=C(Cc1nc2ccc([N+](=O)[O-])cc2nc1CC(=O)c1ccccc1)c1ccccc1`, the growth in the assay with NCI-H23 lung was 43.9%; in the assay on NCI-H226 lung, 68%; with NCI-H322M lung, 61%; with HOP-62 NSCLC, 79.8%; in the assay with NCI-H460 lung it was 52.9%; in the assay with HOP-92 NSCLC, 71.5%. Also, the growth in the assay on NCI-H522 lung is 31.5%; in the assay on A549/ATCC NSCLC, 58.8%; in the assay with 786-0 renal it was 42%; with COLO 205 colon, 91.3%; with DU-145 prostate, 50.6%; in the assay with K-562 leukemia, 43.8%. Moreover, the growth was 46.8% in the assay on MALME-3M melanoma; 89.1% in the assay on RXF 393 renal; 73.9% in the assay on SF-268 CNS; 53% in the assay on SF-295 CNS; 18.3% in the assay on SF-539 CNS; 86.9% in the assay with UACC-257 melanoma. Besides, the growth in the assay with M14 melanoma was 48.4%.

In the case of `CCC(O)CC(CC)CO` (configuration not stated), the growth is 101% with NCI-H23 lung; 102% with NCI-H226 lung; 110% in the assay with NCI-H322M lung; 108% with HOP-62 NSCLC; 94.3% with NCI-H460 lung; 98.8% with HOP-92 NSCLC. Further, the growth in the assay with NCI-H522 lung is 117%; in the assay with A549/ATCC NSCLC it was 105%; in the assay on 786-0 renal, 106%; with COLO 205 colon, 117%; in the assay on DU-145 prostate it was 121%; in the assay on K-562 leukemia, 105%. In addition, the growth in the assay with MALME-3M melanoma is 128%; in the assay on MDA-MB-231 breast it was 108%; with RXF 393 renal, 119%; with SF-268 CNS, 113%; with SF-295 CNS it was 109%; in the assay with SF-539 CNS it was 99.4%. Besides, the growth in the assay with UACC-257 melanoma was 110%; in the assay on M14 melanoma, 102%.
